Wnt act – Wnt/beta-catenin pathway activators, primary screen, cell-based, plate reader, single point; Wnt/beta-catenin reporter cell assay, activator; activation, % at 9.35 µM; hit rate 1.2% among 300,000; in the data active means activation above about 30%, passing the limit was not always enough; inconclusive means no clear call, values can overlap the other calls;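 further: 0% = neutral control wells and 100% = positive control wells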
FXN GAA850 act – FXN promoter activators, primary screen, cell-based, luciferase luminescence, HEK293 lucGAA850; HEK293 lucGAA850 FXN promoter luciferase reporter, 24 h; percent of 10 µM SAHA response; activation, % at 6 µM; hit rate 0.56% among 360,000;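 active means activation above the average of all compounds screened plus 3 SD, cutoff fixed separately per campaign, cut at about 7.5% in these data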;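 further: 0% = DMSO wells and 100% = 10 µM SAHA wells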
Statin myotox sup – suppressors of statin myotoxicity in C2C12 myotubes, primary screen, cell-based, single point, plate reader; rescue of ATP level, % at 7.49 µM; C2C12 myotubes + simvastatin, ATP luminescence, 48 h; scaled: DMSO 0, geranylgeraniol control 100; hit rate 0.78% among 330,000; AID 602340, 2012;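 active means mean ATP rescue above about 67%, or every replicate alone reaching that limit, limit read from the data, passing the limit was not always enough; inconclusive means no clear call, values can overlap the other calls; inactive means mean under the limit and some replicate under it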;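 further: myotubes were challenged with 10 µM simvastatin during compound exposure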
esBAF inh – Bmi1 luciferase reporter increase in mESCs, primary screen, esBAF inhibitor project, mouse ES cells, Bmi1 luciferase knock-in, single point. 24 h; 100% = twice the neutral-well signal. reporter increase, % at 12.5 µM. hit rate 2% among 350,000. AID 602393, 2012; in the data active means activation above about 40%; inconclusive means no clear call, values can overlap the other calls;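 further: 0% = median of the plate's neutral control wells and 100% = double that signal; a rise in the Bmi1 reporter signal indicates esBAF inhibition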
MITF act – activators of MITF-driven TRPM1 promoter reporter, primary screen, cell-based, SK-MEL-5, luciferase, single point; SK-MEL-5 TRPM1-promoter luciferase, 24 h; % of positive control, neutral wells = 0; activation, % at 12.5 µM; hit rate 0.75% among 300,000; AID 588334, 2011;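 active means mean activation of at least 80% with every replicate also reaching 80%; inconclusive means mean reaches 80% but some replicate falls short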;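 further: 0% = neutral control wells and 100% = parthenolide positive control wells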
Active calls of the source: *; ? = inconclusive; nt = no result given. In the library only some 3.3% were active in any assay of this set; here they are far more common.

SMILES	Wnt act	FXN GAA850 act	Statin myotox sup	esBAF inh	MITF act
Nc1cc2c(cc1Br)-c1ccccc1C2=NO	33.5*	5.4	-4.9	62.6*	15.7
C[C@H](CO)N1C[C@H](C)[C@H](CN(C)C)Oc2ccc(NC(=O)NC3CCCCC3)cc2CC1=O	nt	nt	6.0	0.7	nt
COc1ccc(-c2ccc3c(c2)O[C@@H](CN(C)C(C)=O)[C@@H](C)CN([C@@H](C)CO)S3(=O)=O)cc1	nt	nt	29.3	5.9	nt
C[C@@H]1CN([C@@H](C)CO)C(=O)c2cc(/C=C/c3ccccc3)cnc2O[C@H]1CN(C)Cc1cccnc1	nt	nt	23.6	-2.0	nt
Cc1cccc(NC(=O)Nc2cccc(C)n2)n1	nt	0.6	5.8	12.6	42.1
Cn1c(NCCc2ccncc2)nc2cc(-c3ccccc3)sc2c1=O	-1.0	3.7	-6.2	56.4*	nt
COc1ccc(C(=O)/C=C/c2ccccc2C(F)(F)F)cc1	34.1*	2.2	-3.2	14.3	-14.7
CCOC(=O)c1[nH]c2ccc(F)cc2c1NC(=O)c1ccccc1C(=O)O	17.9	3.5	2.0	54.1*	27.6
O=S(=O)(N/N=C1\CC(c2ccccc2)Oc2ccccc21)c1ccccc1 (configuration not stated)	nt	0.6	-5.7	13.0	-7.0
Cc1ccc2c(CN(C)Cc3cccc(F)c3)cc(=O)oc2c1C	5.9	1.1	-6.0	49.7*	34.8
Brc1ccc(/C=N/Nc2ccc3ccccc3n2)cc1	nt	7.8*	-17.7	?	30.4
Cc1cc(C)n2c(Nc3ccc4c(c3)OCCO4)c(-c3ccc(C)o3)nc2n1	24.0	2.1	25.3	82.5*	18.9
CC/C(O)=C(\C#N)c1nnc2n1CCCCC2	-6.1	-0.6	86.7*	-1.1	6.1
COc1ccc(C(=O)Nc2nnc(-c3ccccc3)s2)cc1	8.8	3.2	4.0	46.6*	21.8
CCC(=O)N[C@H]1CC[C@H](CCNC(=O)Nc2ccc(F)cc2)O[C@H]1CO	nt	nt	-2.3	-3.3	nt
COc1ccc2cc(-c3[nH]ncc3CN3CCCCO3)ccc2c1	3.5	4.2	6.8	56.4*	33.9
Cc1noc(C)c1NC(=O)Nc1ccc2c(c1)CC(=O)N([C@H](C)CO)C[C@H](C)[C@H](CN(C)C(=O)Nc1ccc(F)cc1)O2	nt	nt	-17.4	-0.7	nt
Cc1nc2cc3ccccc3cc2s1	-0.6	0.9	11.7	29.1	13.8
CC(C)COc1nc2ccccc2c(=O)n1OCC(=O)O	nt	4.5	116.1*	6.2	1.9
CC(Oc1ccccc1)C(=O)N1CCCc2ccccc21 (configuration not stated)	-0.7	1.9	14.8	4.3	nt
C[C@@H]1CCCCO[C@H](CN(C)C(=O)c2ccccc2)[C@@H](C)CN([C@@H](C)CO)C(=O)c2cc(N(C)C)ccc2O1	nt	nt	40.4	-1.7	nt
CCN(C[C@H]1N[C@H](CO)[C@H]1c1ccc(-c2ccccc2)cc1)C(=O)COC	nt	nt	-0.9	1.6	nt
CCCNC(=O)N[C@H]1CC[C@@H](CC(=O)NC2CCCCC2)O[C@H]1CO	nt	nt	1.3	-4.7	nt
Fc1ccc(-c2nn3c(C4COc5ccccc5O4)nnc3s2)cc1 (configuration not stated)	nt	3.4	30.0	42.2*	nt
COC(=O)c1c(C)oc2ccc(NS(=O)(=O)c3cc(OC)ccc3OC)cc12	nt	-0.9	121.5*	-7.7	1.0
SMILES	Wnt act	FXN GAA850 act	Statin myotox sup	esBAF inh	MITF act
COc1cccc(N=c2oc3ccccc3cc2-c2nc3ccccc3[nH]2)c1	46.7*	-2.1	-14.7	-18.3	-11.0
COc1ccc(C/C(N)=N/OC(=O)c2cccs2)cc1	0.9	-0.1	nt	nt	6.3
Cc1ccc(-n2cc(CNCCCn3cccn3)c(-c3cccc(C)c3)n2)cc1	5.8	-1.4	nt	nt	-79.3
COCC(=O)N(C)C[C@@H]1Oc2ncc(-c3ccc(C#N)cc3)cc2C(=O)N([C@H](C)CO)C[C@@H]1C	nt	nt	14.1	0.6	nt
O=C(Nc1nc2ccc(Cl)cc2s1)C1CC1	60.2*	3.7	nt	nt	nt
CC(=O)c1ccc(OCc2cc(C(=O)N(C)C3CCOC3)no2)cc1 (configuration not stated)	25.1	5.7	8.9	61.2*	70.4
COc1ccc(NC(=O)N(C)C[C@@H]2Oc3ccc(NC(=O)C4CC4)cc3CC(=O)N([C@@H](C)CO)C[C@H]2C)cc1	nt	nt	4.2	-0.9	nt
Cc1noc(C)c1S(=O)(=O)Nc1ccc2c(c1)C(=O)N([C@@H](C)CO)C[C@@H](C)[C@H](CN(C)C(=O)Nc1ccccc1)OCCCC[C@@H](C)O2	nt	nt	nt	6.6	nt
COc1ccc(OCCOC(=O)c2cccs2)cc1	1.1	0.9	8.4	49.6*	nt
Cc1ccc(-c2onc3ccc(C(=O)O)cc23)cc1	4.0	3.0	8.3	50.1*	nt
[O-]/[N+](=C\c1ccco1)c1ccc(Cl)cc1	25.9	2.5	0.0	88.2*	57.8
FC(F)Oc1ccc(NC(=S)NC2CCCCCCC2)cc1	-2.5	3.4	-54.3	46.7*	37.2
CCOc1ccccc1N1CCN(C2=C(NS(=O)(=O)c3cccs3)C(=O)c3ccccc3C2=O)CC1	nt	-1.0	110.3*	-10.4	-23.3
Cc1ccc(CNc2ccc3c(c2)ncn3C(C)C)cc1	0.4	7.4	-14.4	68.2*	88.8*
Cc1ccc(CN2CN(S(=O)(=O)c3cccs3)c3nc4ccccc4nc32)cc1	nt	1.5	3.6	70.4*	66.4
Cc1ccc(C)c(CNC(=O)Nc2ccccc2)c1	3.3	4.6	11.5	50.6*	85.9*
Cc1ccc(CNC(=O)C2CCC(=O)N(CCc3ccc(Cl)cc3)C2)s1 (configuration not stated)	-4.3	0.8	-0.9	-2.6	19.9
C[C@@H]1CN([C@H](C)CO)C(=O)Cc2cc(NC(=O)Cc3cn(C)c4ccccc34)ccc2O[C@@H]1CN(C)Cc1ccc(Oc2ccccc2)cc1	nt	nt	46.3	0.7	nt
c1ccc(-c2cc(-c3ccccc3)ncn2)cc1	13.7	1.3	nt	nt	nt
COCCNC(=O)C[C@@H]1CC[C@H]2[C@H](COc3ccc(NC(=O)COC)cc3C(=O)N2C)O1	nt	nt	1.6	-1.5	nt
N#Cc1cnn(Cc2ccccc2)c1N	-1.8	2.6	112.1*	-13.3	-5.3
Cc1c(N=Cc2c(O)n(Cc3ccco3)c(=O)c3ccccc23)c(=O)n(-c2ccccc2)n1C	-3.7	-6.7	114.4*	1.4	-6.1
COc1ccc(/C=C(\CC(=O)O)c2nc3ccccc3o2)cc1	5.0	5.3	-1.8	69.4*	60.6
CCn1cnc2cc(NCc3ccc(C)cc3)ccc21	nt	0.7	-4.0	?	119.0*
COc1cccc(CNC(=O)C[C@H]2C=C[C@H](NC(=O)C3CCC3)[C@H](CO)O2)c1	nt	nt	5.8	1.8	nt
N#Cc1cn(-c2ccccc2)nc1-c1ccc2c(c1)OCCO2	0.0	2.6	0.6	51.3*	123.0*
CCOP(=O)(OCC)C(NC(=O)/C=C/c1ccc(OC)cc1)c1ccccc1 (configuration not stated)	33.9*	0.0	nt	nt	9.0
CC(C)C1Oc2ccccc2C(=O)N(CC(=O)c2ccc3c(c2)OCCO3)C1=O (configuration not stated)	33.4*	6.9	-32.4	71.4*	58.4
Cc1cccnc1NC(=O)Nc1cccc(F)c1	3.1	3.9	3.4	48.3*	nt

High-throughput results (PubChem)
